Active and inactive are the calls of the source. The calls were made as follows: active = hit-call score of the fitted dose curve at least 0.9, where 1 is the maximum; inactive = score below 0.9.
These compounds were tested against X-box-binding protein 1 (Homo sapiens) (UniProt P17861) (assay: ATG_Xbp1_CIS: Attagene CIS-FACTORIAL HepG2 Assay for human X-box Binding Protein 1 (XBP1) (AID 2282972)). Conditions: HepG2 XBP1 cis-element reporter, Attagene multiplex; actives raise or lower the signal.
X-box-binding protein 1 (Homo sapiens), sequence (P17861 whole entry, looked up): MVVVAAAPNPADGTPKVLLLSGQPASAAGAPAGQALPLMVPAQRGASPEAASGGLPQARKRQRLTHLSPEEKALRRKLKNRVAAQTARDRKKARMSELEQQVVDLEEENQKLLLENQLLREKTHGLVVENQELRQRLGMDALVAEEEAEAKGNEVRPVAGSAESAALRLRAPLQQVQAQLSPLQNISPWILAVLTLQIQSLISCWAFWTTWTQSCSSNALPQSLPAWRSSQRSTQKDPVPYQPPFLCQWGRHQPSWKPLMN
Protocol: ATG_CIS is a cell-based, multiplexed-readout assay that uses HepG2, a human liver cell line, with measurements taken at 24 hours after chemical dosing in a 24-well plate.ATG_Xbp1_CIS is one of 52 assay component(s) measured or calculated from the ATG_CIS assay. It is designed to make measurements of mRNA induction, a form of inducible reporter, as detected with fluorescence intensity signals by Reverse transcription polymerase chain reaction (RT-PCR) and Capillary electrophoresis technology.Data from the assay component ATG_Xbp1_CIS was analyzed into 1 assay endpoint. This assay endpoint, ATG_Xbp1_CIS, was analyzed with bidirectional fitting relative to DMSO as the negative control and baseline of activity. Using a type of inducible reporter, measures of mRNA for gain or loss-of-signal activity can be used to understand the reporter gene at the transcription factor-level as they relate to the gene XBP1. Furthermore, this assay endpoint can be referred to as a primary readout, because this assay has produced multiple assay endpoints where this one serves a reporter gene function. To generalize the intended target to other relatable targets, this assay endpoint is annotated to the dna binding intended target family, where the subfamily is basic leucine zipper.
Human liver HepG2 cells are transiently transfected with multiple reporter transcription units (MRTUs) in 6-well plates using FuGene 6 reagent (Roche; 3 ml FuGene/1 mg DNA). The MRTU constructs are regulated by a cis-regulating element (promoter). […] A major difference between the CIS and TRANS system is that in CIS activities of endogenous TFs are measured, whereas the TRANS assay evaluates changes in activities of exogenous, chimeric NR-Gal4 proteins. […] At the end of 24 hour incubation, total RNA was isolated using TriZol reagent (Invitrogen). The isolated RNA is then reverse-transcribed using oligo(dT) primer and Mo-MLV reverse transcriptase (Invitrogen) with DNAse I (Ambion) treatment for 30 min. The one-tenth of the produced cDNA was amplified by PCR using Taq DNA polymerase (Invitrogen) and two reporter sequence-specific primers. The PCR products were fluorescently labeled by primer extension with 6-arboxyfluorescein (6-FAM) 5'-labeled reporter sequence-specific primer (2 min at 95 C, 20 s at 68 C and 10 min at 72 C) and these products were digested with 5U of HpaI (New England Biolabs) for 2h at 37 C. The fragments were purified using Qiaquick PCR columns (Qiagen), analyzed on an ABI 3130xL genetic analyzer (Applied Biosystems) with peak positions identified by using a set of X-rhodamine (ROX)-labeled MapMarker1000 molecular weight standards (BioVentures). The raw capillary electrophoresis data was processed using Attagraph software (Attagene).

Question: With `C[N+](C)(C)CC(=O)O` as the compound, how does the outcome read?
Answer: inactive

Question: With `O=C1Nc2ccc(Cl)cc2C(c2ccccc2)=NC1O` (stereo not given) as the compound, how does the outcome read?
Answer: inactive

Question: With `CCN(CC)C(=S)S` as the compound, how does the outcome read?
Answer: inactive

Question: For `O=C=Nc1ccccc1`, which outcome is on record?
Answer: inactive

Question: With `c1cc(OCC2CO2)ccc1Cc1ccc(OCC2CO2)cc1` (stereo not given) as the compound, how does the AC50 read?
Answer: 19.8 µM (active)

Question: `[Cl][Sb]([Cl])[Cl]` was tested. Which AC50 did it give?
Answer: 143 µM (active)

Question: With `Nc1ccccc1C(=O)OCCc1ccccc1` as the compound, how does the outcome read?
Answer: inactive

Question: Which outcome does the source give for `CN(C)C(=O)C(c1ccccc1)c1ccccc1` here?
Answer: inactive

Question: For `C[N+](C)=CCl`, which outcome is on record?
Answer: inactive

Question: `N#CCNCC#N` was tested. Which outcome did it give?
Answer: inactive

Question: How did the outcome turn out when `ClCC(Cl)Cl` was run?
Answer: inactive

Question: How did the outcome turn out when `CC1(C)[C@H](C(=O)O[C@H](C#N)c2cccc(Oc3ccccc3)c2)[C@@H]1C=C(Br)Br` was run?
Answer: inactive

Question: `CC[N+](=O)[O-]` was tested. Which outcome did it give?
Answer: inactive

Question: Which outcome does the source give for `COc1ccc(CO)cc1` here?
Answer: inactive

Question: How did the outcome turn out when `N#CCCCCC#N` was run?
Answer: inactive

Question: Which outcome does the source give for `Nc1ccccc1` here?
Answer: inactive

Question: With `O=S(=O)(c1ccccc1)c1ccccc1` as the compound, how does the outcome read?
Answer: inactive

Question: Which outcome does the source give for `CCOC(=O)COc1ccc(Cl)cc1Cl` here?
Answer: inactive

Question: `c1ccc(Nc2ccc3ccccc3c2)cc1` was tested. Which outcome did it give?
Answer: inactive

Question: Which outcome does the source give for `C=CCN(CC=C)C(=O)C(Cl)Cl` here?
Answer: inactive

Question: For `CCC(C)c1cc(C(C)(C)C)cc(-n2nc3ccccc3n2)c1O` (stereo not given), which outcome is on record?
Answer: inactive

Question: How did the outcome turn out when `C=CC(=O)OCCCCOC(=O)C=C` was run?
Answer: inactive

Question: For `O=c1c2ccccc2c(=O)c2c1cc(Cl)c1[nH]c3c([nH]c12)c(Cl)cc1c(=O)c2ccccc2c(=O)c13`, which outcome is on record?
Answer: inactive

Question: Which outcome does the source give for `CC(Cc1ccc(C(C)(C)C)cc1)CN1C[C@@H](C)O[C@@H](C)C1` (stereo not given in full) here?
Answer: inactive

Question: For `CCCCCCCCCCCCCCCC[N+](C)(C)C`, which outcome is on record?
Answer: inactive

Question: For `O=[N+]([O-])c1cc(C(F)(F)F)c(Cl)c([N+](=O)[O-])c1Cl`, which outcome is on record?
Answer: inactive

Question: `CC(C)C(=O)Cl` was tested. Which outcome did it give?
Answer: inactive

Question: With `CC(C)CCCCCCCOC(=O)c1ccccc1C(=O)OCCCCCCCC(C)C` as the compound, how does the outcome read?
Answer: inactive

Question: How did the AC50 turn out when `CNC(=O)Oc1cc(C)c(SC)c(C)c1` was run?
Answer: 68.3 µM (active)

Question: Which AC50 does the source give for `O=[N+]([O-])O.O=[N+]([O-])O.[Cd]` here?
Answer: 1.43 µM (active)

Question: Which AC50 does the source give for `CCCCCCCCCCCC#N` here?
Answer: 173 µM (active)

Question: With `[N-]=[N+]=CC(=O)OC[C@H](N)C(=O)O` as the compound, how does the outcome read?
Answer: inactive

Question: With `O=P(O)(Oc1ccccc1)Oc1ccccc1` as the compound, how does the outcome read?
Answer: inactive

Question: `Nc1ccc(Cl)c(Cl)c1` was tested. Which outcome did it give?
Answer: inactive

Question: Which outcome does the source give for `C#CC1(O)CCCCC1` here?
Answer: inactive

Question: For `CCOC(=O)NC(=S)Nc1ccccc1NC(=S)NC(=O)OCC`, which outcome is on record?
Answer: inactive

Question: How did the outcome turn out when `COC(=O)COc1ccc(Cl)cc1Cl` was run?
Answer: inactive

Question: With `O=S(=O)(O)OOS(=O)(=O)O` as the compound, how does the outcome read?
Answer: inactive

Question: How did the outcome turn out when `CSc1nc(N=[N+]=[N-])nc(NC(C)C)n1` was run?
Answer: inactive

Question: How did the outcome turn out when `CN(C)CCC#N` was run?
Answer: inactive

Reference: PubChem BioAssay (EPA / NIEHS)
